ATG4B inhibitor: blocks human ATG4B protease cleavage of LC3 substrate; ATG4B cleavage of LC3-PLA2, NBD-HPC fluorescence, 1 h; inhibition, % at 8.33 µM; 340,000 tested, 0.51% active; in the data active = inhibition above about 40%
Target sequence (Q9Y4P1 whole entry, looked up): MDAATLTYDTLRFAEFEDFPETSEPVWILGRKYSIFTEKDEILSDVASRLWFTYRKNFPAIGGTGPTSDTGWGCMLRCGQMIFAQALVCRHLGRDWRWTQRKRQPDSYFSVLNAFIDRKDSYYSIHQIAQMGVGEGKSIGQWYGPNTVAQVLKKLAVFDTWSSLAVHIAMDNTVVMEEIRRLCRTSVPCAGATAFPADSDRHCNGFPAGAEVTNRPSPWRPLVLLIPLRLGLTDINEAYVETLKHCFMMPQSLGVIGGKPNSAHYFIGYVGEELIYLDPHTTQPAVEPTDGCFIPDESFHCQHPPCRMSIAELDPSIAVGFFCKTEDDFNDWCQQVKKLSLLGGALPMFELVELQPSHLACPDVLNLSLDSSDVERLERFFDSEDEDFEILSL
AI-2 QS modul: Vibrio harveyi AI-2 quorum sensing modulation; Vibrio harveyi JMH597 AI-2 luminescence/OD600 ratio, 9 h; active compounds read low; strain lacks LuxN and CqsS sensors; 0 = neutral-control median; AID 2094; 300,000 tested, 0.4% active; activity change, % at 7.5 µM; in the data active = activity change below about -75%, passing the limit was not always enough;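 note: luminescence divided by OD600 gain over 9 h not by final OD600 alone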
Efflux pump inh: antifungal efflux pump inhibition, Nile Red retention; S. cerevisiae Candida pump triplex; inhibition, % at 10 µM; 330,000 tested, 0.44% active;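 active = plate passing quality check with inhibition over a set limit, or well fluorescence over plate mean plus 4 SD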;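 note: Nile Red retained in pooled yeast measured as flow cytometry median fluorescence; 0% = buffer negative control and 100% = Enniatin B positive control; higher means more Nile Red kept so more efflux inhibition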
Mot1-301 SUMO: blocks SUMOylation pathway, rescuing yeast Mot1-301 growth; S. cerevisiae Mot1-301 growth rescue, ATP luminescence, 38.5C; percent above DMSO median, 100 means doubled; growth rescue, % at 18.8 µM; 320,000 tested, 1% active; AID 2716;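 active = every valid replicate shows activation above 250% relative to neutral control wells; inactive = the rest, any valid replicate at or below 250%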;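 note: OY570 slx delta 5 strain wells were the positive control but not used for scaling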
V-ATPase pH: regulators of yeast V-ATPase proton transport; S. cerevisiae, pHLuorin cytosolic pH fluorescence; response, % at 10 µM; 350,000 tested, 0.37% active; in the data active = response mostly above about 7.3%, no sharp cut-off; inactive = mostly below about 5.4%; note: actives read high
ATG4B confirm: confirmation of human ATG4B inhibitors. shares compounds with ATG4B inhibitor. ATG4B protease fluorescent substrate cleavage assay. inhibition, % at 8.33 µM. 320 tested, 92% active; in the data active = inhibition above about 39%
PLA2 counter: counter-screen for ATG4B inhibitors: human phospholipase A2. shares compounds with ATG4B inhibitor. purified PLA2, NBD-C6-HPC fluorescence, 45 min. inhibition, % at 8.33 µM. 1,600 tested, 66% active. AID 588402; in the data active = inhibition above about 50%
Numbers without * were called inactive. Most compounds without a hit are left out; they make up all but 2.5% or so of the library.

How did COc1ccc2cc(Br)ccc2c1CC(=O)NC1CC(C)(C)NC(C)(C)C1 do in these assays?
ATG4B inhibitor: -3; AI-2 QS modul: 6; Efflux pump inh: 0; V-ATPase pH: -2

Results for Fc1ccc(CNC(=S)Nc2ccc(Cl)cc2)cc1 ?
ATG4B inhibitor: 43*; AI-2 QS modul: -21; Efflux pump inh: 0; Mot1-301 SUMO: 6; V-ATPase pH: -5; PLA2 counter: 52*

Results for COc1ccccc1NC(=O)CSc1nc2ccccc2nc1N1CC(C)OC(C)C1 (configuration not stated) ?
ATG4B inhibitor: 0; AI-2 QS modul: 16; Efflux pump inh: 0; Mot1-301 SUMO: -4; V-ATPase pH: -3

How did Clc1ccc(/C=N/Nc2nnc(-c3ncc[nH]3)c3ccccc23)cc1 do in these assays?
ATG4B inhibitor: 79*; AI-2 QS modul: 8; Efflux pump inh: 0; Mot1-301 SUMO: 16; V-ATPase pH: -1; PLA2 counter: 82*

Results for CC(=O)Nc1ccc(S(=O)(=O)N2CCC(C(N)=O)(N3CCCCC3)CC2)cc1 ?
ATG4B inhibitor: -2; AI-2 QS modul: 6; Efflux pump inh: 0; Mot1-301 SUMO: 38; V-ATPase pH: 4

What do the screens show for `O=C(O)c1cc(N/N=C/C=C/c2ccccc2)ccc1Cl`?
ATG4B inhibitor: -4; AI-2 QS modul: 25; Efflux pump inh: 0; Mot1-301 SUMO: 25; V-ATPase pH: 3

How did CC(C)[C@H](NS(=O)(=O)c1ccc2c(c1)OCCO2)C(=O)OCC(=O)Nc1ccccc1Cl do in these assays?
ATG4B inhibitor: -14; AI-2 QS modul: 23; Efflux pump inh: 0; Mot1-301 SUMO: -11; V-ATPase pH: -9

Results for CC1CC1c1ccc(/C=C(\C#N)C(=O)Nc2ccccc2Cl)o1 (configuration not stated) ?
ATG4B inhibitor: 41*; AI-2 QS modul: 8; Efflux pump inh: 0; Mot1-301 SUMO: -2; V-ATPase pH: -4; PLA2 counter: 51*

Results for O=C(O)CCn1cc(/C=C\C(=O)c2ccc(Cl)cc2)c(-c2cccc(Br)c2)n1 ?
ATG4B inhibitor: 46*; AI-2 QS modul: 47; Efflux pump inh: 0; Mot1-301 SUMO: -5; V-ATPase pH: 6; ATG4B confirm: 69*; PLA2 counter: 45

Results for COc1cnc(SCc2c(Cl)cccc2Cl)nc1Cl ?
ATG4B inhibitor: 50*; AI-2 QS modul: -20; Efflux pump inh: 0; Mot1-301 SUMO: -17; V-ATPase pH: 1; ATG4B confirm: 59*; PLA2 counter: 35

What do the screens show for `COc1cc(NC(=S)Nc2cccc(Cl)c2Cl)c(OC)cc1Cl`?
ATG4B inhibitor: 40*; AI-2 QS modul: 34; Efflux pump inh: 0; Mot1-301 SUMO: -7; V-ATPase pH: -2; PLA2 counter: 60*

Results for Cc1sc(NC(=O)c2c(F)cccc2F)nc1-c1ccccc1 ?
ATG4B inhibitor: 53*; AI-2 QS modul: 24; Efflux pump inh: 0; Mot1-301 SUMO: -8; V-ATPase pH: 1; PLA2 counter: 67*

What do the screens show for `Cc1ccc(C(=O)N[C@H](C(=O)Nc2sccc2C(N)=O)C(C)C)cc1`?
ATG4B inhibitor: 0; AI-2 QS modul: 20; Efflux pump inh: 0; Mot1-301 SUMO: -21; V-ATPase pH: 1

Results for CC(=O)c1ccccc1NC(=O)COC(=O)/C(=C/c1ccccc1)n1nnnc1C ?
ATG4B inhibitor: 1; AI-2 QS modul: 24; Efflux pump inh: 1; Mot1-301 SUMO: -17; V-ATPase pH: -1

What do the screens show for `O=C(NNC(=S)Nc1ccc(Cl)c(Cl)c1)c1cccc([N+](=O)[O-])c1`?
ATG4B inhibitor: 85*; AI-2 QS modul: 16; Efflux pump inh: 0; Mot1-301 SUMO: -9; V-ATPase pH: -2; PLA2 counter: 91*

How did CCOC(=O)c1nn(-c2ccc(C)cc2)cc1C(=O)c1ccccc1 do in these assays?
ATG4B inhibitor: 0; AI-2 QS modul: -60; Efflux pump inh: 0; Mot1-301 SUMO: -4; V-ATPase pH: -3

What do the screens show for `C(=Cc1c[nH]c2ccccc12)c1nccc2ccccc12`?
ATG4B inhibitor: -8; V-ATPase pH: -2

Bioassay records deposited in PubChem BioAssay by several laboratories.
